GALK inhibitor – blocks human galactokinase activity; Purified GALK, Kinase-Glo residual ATP luminescence; Potency, µM (highest dose often 57.5 µM), inactives show top-dose activity change, negative = inhibition, hits mostly inhibitors; hit rate 0.007% among 270,000; also: potency is read from the fitted curve at half-maximal effect
Target sequence (P51570 whole entry, looked up): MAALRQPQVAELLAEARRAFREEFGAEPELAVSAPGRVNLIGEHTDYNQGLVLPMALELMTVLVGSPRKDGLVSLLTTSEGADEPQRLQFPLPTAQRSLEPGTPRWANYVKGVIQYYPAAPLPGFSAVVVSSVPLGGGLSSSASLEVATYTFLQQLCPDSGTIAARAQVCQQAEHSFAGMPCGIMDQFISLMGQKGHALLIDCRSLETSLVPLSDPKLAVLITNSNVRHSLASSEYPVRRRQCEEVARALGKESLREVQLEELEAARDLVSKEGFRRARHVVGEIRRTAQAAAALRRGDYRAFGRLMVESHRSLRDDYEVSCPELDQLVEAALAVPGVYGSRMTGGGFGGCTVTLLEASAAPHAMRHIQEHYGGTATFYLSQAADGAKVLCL
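ATP-depletion format; final 35 uM ATP, 100 uM D-galactose, 5 nM enzyme; pH 8.0 HEPES/Mg2+ buffer; 60 min RT; luminescence read 10 min after detection reagent.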
TrxR1 inh – blocks rat thioredoxin reductase 1 | O89049 | recombinant rTrxR1, NADPH fluorescence consumption, selenite substrate | Potency, µM (top dose mostly 114 µM), for inactives: at the top dose activity change, negative = inhibition, most hits filed as inhibitors | hit rate 1% among 390,000; also: potency is read from the fitted curve at half-maximal effect; nearly all actives have a fitted effect of over 65% in size
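Rat TrxR1 (90 nM in the dispensed reagent) was pre-reduced with 400 uM NADPH for 5 min at room temperature, then incubated with compound for 15 min. After 400 uM selenite was added, NADPH fluorescence (Ex 340/Em 450 nm) was followed for 8 min.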
TrxR1 substrate – substrates of rat thioredoxin reductase 1. O89049. purified TrxR1 substrate turnover, NADPH consumption readout. Potency, µM (top dose mostly 114 µM), for inactives: at the highest dose activity change, negative = substrate turnover. hit rate 0.01% among 390,000. AID 588456; also: potency is read from the fitted curve at half-maximal effect; nearly all actives have a fitted effect of over 50% in size
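Rat TrxR1, dispensed at 90 nM, was prereduced with 400 uM NADPH (final) for 5 min at ~22 deg C, then incubated with compound 15 min before 400 uM selenite. A first-read NADPH fluorescence drop versus no-compound background flagged substrates.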
Eya2 phos inh – blocks the phosphatase activity of human Eya2; hit rate 0.006% among 330,000; recombinant Eya2, OMFP fluorescence dephosphorylation (OMFP is methylfluorescein phosphate); Potency, µM (highest dose often 76.9 µM), for the others: at the top dose activity, negative = inhibition, usual class: inhibitors; O00167; also: potency is read from the fitted curve at half-maximal effect
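Eya2 protein (added as 0.2 uM solution) was preincubated with compound for 10 min at ambient temperature in 50 mM HEPES pH 7.5, 50 mM NaCl, 5 uM MgCl2, 0.05% BSA, 1 mM DTT. OMFP (added at 50 uM) then reacted 10 min; fluorescence read at 485/525 nm.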
Six1-Eya2 inh – Six1/Eya2 interaction inhibition. Q15475+O00167. AlphaScreen GST-Six1/His-Eya2 binding, biochemical; stronger effect = lower value. activity change, % (test concentration not listed). hit rate 0.56% among 360,000; in the data active = activity change below about -65%; inconclusive = mostly about -30% to -63%
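GST-Six1 + His-Eya2 (5X stock: 250/500 nM); Tris pH 8.0, 300 mM NaCl, 0.05% BSA, 0.02% Tween 20; GSH donor/Ni acceptor beads; 1 h 37 °C dark; AlphaScreen readout.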
CtBP-E1A blk – inhibitors of CtBP/E1A interaction; AlphaScreen GST-E1A/His-CtBP binding, 1536-well; stronger effect = lower value; activity change, % (test concentration not listed); hit rate 0.49% among 340,000; AID 651724; in the data active = activity change below about -65%; inconclusive = mostly about -30% to -63%
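In 5 uL wells, 23 nL compound meets equimolar GST-E1A and His-CtBP (5X stock 125 nM each) for 2 h, 37 °C. Beads (5X, 50 ug/mL) then 1 h, 37 °C, dark.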
The depositor's hits bear a star; [ ] = another dose, or the depositor's remark. A selection: hits, their analogues and other compounds. The true share with any hit is near 1.5%. Unless noted, calls follow the shape of the dose curve; as a rule, active = well fitted curve in the direction sought with a large enough effect; inconclusive = small, poorly fitted or top-dose-only effect, or another doubt; inactive = no such curve, though single readings can be large; an effect the other way counts as inactive or inconclusive. % is scaled to controls: 0 for no effect and ±100 for the full control effect.

How did COc1ccc(C(=O)C(CN2CCCC2)c2ccccc2)cc1 (stereo not given) do in these assays?
GALK inhibitor: 8.9%; TrxR1 inh: -31.4%; TrxR1 substrate: -14.0%; Eya2 phos inh: 2.2%; Six1-Eya2 inh: 0.0; CtBP-E1A blk: 9.3

What do the screens show for `COc1ccc(CCN(C)C(=O)COC(=O)/C=C/c2ccc(C)o2)cc1OC`?
TrxR1 inh: 15.8µM*; TrxR1 substrate: -13.8%; Eya2 phos inh: 17.5%; Six1-Eya2 inh: 2.3; CtBP-E1A blk: -0.3

How did Cc1cc(N(C)C)c(C)cc1/C=C/c1ccnc2ccccc12 do in these assays?
TrxR1 inh: 8.9%; TrxR1 substrate: -2.5%

What do the screens show for `Cn1c(=O)c2cc(S(=O)(=O)NC(Cc3ccccc3)C(=O)Nc3ccc(F)cc3)ccc2n(C)c1=O` (stereo not given)?
TrxR1 inh: 15.6%; TrxR1 substrate: 1.1%

How did O=C(CSc1nnc(-c2cccnc2)o1)c1cc2ccccc2oc1=O do in these assays?
GALK inhibitor: -1.9%; TrxR1 inh: -8.6%[57.1 µM]; TrxR1 substrate: 9.5%[57.1 µM]; Eya2 phos inh: 7.7%; Six1-Eya2 inh: 0.1; CtBP-E1A blk: -2.1

What do the screens show for `N#CC1=C(N)C2=CCCC[C@H]2[C@H](c2ccc(Br)cc2)C1(C#N)C#N`?
GALK inhibitor: -0.6%; TrxR1 inh: 5.01µM*; TrxR1 substrate: 3.5%; Eya2 phos inh: 2.7%; Six1-Eya2 inh: -12.4; CtBP-E1A blk: 0.4

Results for CC1(C)Cc2noc(N)c2C(C)(C)N1O ?
GALK inhibitor: -2.3%; TrxR1 inh: 1.58µM*; TrxR1 substrate: 4.0%; Eya2 phos inh: -0.5%; Six1-Eya2 inh: 1.9; CtBP-E1A blk: -3.7

Results for CCCOc1ccc(C(=O)NCC2OCCc3ccccc32)cc1 (stereo not given) ?
TrxR1 inh: 11.0%; TrxR1 substrate: 2.8%

Results for CCCCc1ccc(-c2ccc(C)cc2O)nc1 ?
GALK inhibitor: 2.6%; TrxR1 inh: 10.8%; TrxR1 substrate: -2.8%; Eya2 phos inh: 0.6%[15.4 µM]; Six1-Eya2 inh: 42.5; CtBP-E1A blk: 39.2

Results for CC(C)(O)C#Cc1ccc(C(=O)N2CCCC(CNS(=O)(=O)c3cccs3)C2)o1 (stereo not given) ?
GALK inhibitor: -3.3%; TrxR1 inh: 12.6µM*; TrxR1 substrate: 0.8%; Eya2 phos inh: 5.2%; Six1-Eya2 inh: -24.9; CtBP-E1A blk: 0.4

What do the screens show for `Cc1nc(SCC(=O)Nc2cccc(Cl)c2)n[nH]1`?
GALK inhibitor: -0.3%; TrxR1 inh: -10.2%; TrxR1 substrate: -5.4%; Eya2 phos inh: 14.5%; Six1-Eya2 inh: -3.1; CtBP-E1A blk: -0.3

Results for CSc1nnc(NC(=O)c2nc(S(=O)(=O)Cc3ccccc3F)ncc2Cl)s1 ?
GALK inhibitor: -0.3%; TrxR1 inh: 39.8µM*; TrxR1 substrate: -2.4%; Eya2 phos inh: 8.0%; Six1-Eya2 inh: -21.5; CtBP-E1A blk: -2.1

What do the screens show for `Cc1cccc(N2C(=O)CC(Sc3ncn[nH]3)C2=O)c1` (stereo not given)?
GALK inhibitor: -0.3%; TrxR1 inh: 20µM*; TrxR1 substrate: -3.8%; Eya2 phos inh: inconclusive; Six1-Eya2 inh: 5.8; CtBP-E1A blk: 2.3

How did Cc1ccc(NC(=O)C2CCCN2S(=O)(=O)c2ccc3c(c2)CCCC(=O)N3)cc1C (stereo not given) do in these assays?
TrxR1 inh: 1.3%[57.1 µM]; TrxR1 substrate: -1.3%[57.1 µM]

What do the screens show for `CSc1ccccc1OCc1cc(C(=O)N(C)Cc2ccc(C)o2)no1`?
GALK inhibitor: -1.6%; TrxR1 inh: 35.5µM*; TrxR1 substrate: 1.2%; Eya2 phos inh: -3.0%; Six1-Eya2 inh: -14.1; CtBP-E1A blk: -12.1

Results for CC1CCC(NC(=O)COC(=O)c2ccc3ncsc3c2)CC1 (stereo not given) ?
TrxR1 inh: 19.9%; TrxR1 substrate: 7.4%; Eya2 phos inh: -7.0%; Six1-Eya2 inh: -1.7; CtBP-E1A blk: -13.8

What do the screens show for `CCOC(=O)CSC1=NC(=O)CS1`?
GALK inhibitor: 0.2%; TrxR1 inh: 14.1µM*; TrxR1 substrate: 0.5%; Eya2 phos inh: 11.3%; Six1-Eya2 inh: 2.0; CtBP-E1A blk: -5.7

Results for CNc1ccc(C(=O)OCC(=O)NC(=O)NC2CCCCC2)cc1[N+](=O)[O-] ?
TrxR1 inh: 19.4%; TrxR1 substrate: -0.9%; Eya2 phos inh: -12.6%; Six1-Eya2 inh: 12.0; CtBP-E1A blk: 5.2

What do the screens show for `COc1ccc(NC(=O)CCC(=O)c2cccs2)c(OC)c1`?
GALK inhibitor: -0.3%; TrxR1 inh: -7.4%; TrxR1 substrate: 2.8%[0.457 µM]; Eya2 phos inh: 17.5%; Six1-Eya2 inh: -3.9; CtBP-E1A blk: 0.1

Results for Fc1ccc(NC(=S)Nc2nccs2)cc1 ?
GALK inhibitor: 0.1%; TrxR1 inh: 7.94µM*; TrxR1 substrate: 0.5%; Eya2 phos inh: 1.3%; Six1-Eya2 inh: -4.7; CtBP-E1A blk: 0.9

Results for CCOc1ccc(C(=O)NC2C(=O)N3C(C(=O)O)=C(COC(C)=O)CSC23)cc1OCC (stereo not given) ?
TrxR1 inh: 56.2µM*; TrxR1 substrate: -5.5%; Eya2 phos inh: 5.2%; Six1-Eya2 inh: -12.0; CtBP-E1A blk: 5.3

How did COc1cc(OC)c(Nc2ncnc3onc(-c4cccc(Cl)c4)c23)cc1Cl do in these assays?
TrxR1 inh: 11.5%; TrxR1 substrate: -2.5%

How did CC(=O)O[C@@H]1[C@@H](O)CN[C@@H]1Cc1ccccc1 do in these assays?
TrxR1 inh: 39.8µM*; TrxR1 substrate: -8.2%

Results for Cc1c(C#N)c(NC(=O)CCl)n(Cc2ccccc2)c1C ?
GALK inhibitor: 4.8%; TrxR1 inh: 3.55µM*; TrxR1 substrate: 12.4%[57.1 µM]; Eya2 phos inh: inconclusive; Six1-Eya2 inh: -3.5; CtBP-E1A blk: -12.2

Results for CCOc1ccc2oc(C(=O)N(C)CCc3ccc(OC)c(OC)c3)c(C)c2c1 ?
TrxR1 inh: 2.5%; TrxR1 substrate: -0.8%; Eya2 phos inh: 23.7%; Six1-Eya2 inh: -7.2; CtBP-E1A blk: 0.6

What do the screens show for `COC(CN(C(=O)CCl)C(C(=O)NC1CCCC(C)C1C)c1ccc(C)cc1)OC` (stereo not given)?
GALK inhibitor: -2.6%; TrxR1 inh: 56.2µM*; TrxR1 substrate: -7.0%; Eya2 phos inh: -7.2%; Six1-Eya2 inh: 13.4; CtBP-E1A blk: -3.6

How did CSc1ccc(CCNC(=O)C(C)n2c(C)c3cnn(-c4ccccc4)c(=O)c3c2C)cc1 (stereo not given) do in these assays?
TrxR1 inh: -5.4%; TrxR1 substrate: -9.2%

How did O=C1CS(=O)(=O)N(Cc2ccc(F)cc2)c2ccccc21 do in these assays?
TrxR1 inh: 44.7µM*; TrxR1 substrate: -5.8%; Eya2 phos inh: -0.5%; Six1-Eya2 inh: 1.4; CtBP-E1A blk: -0.2

Results for CC(=O)Nc1cccc(NC(=O)CSc2nn3c(=O)c(C)nnc3s2)c1 ?
GALK inhibitor: -0.3%; TrxR1 inh: 3.5%; TrxR1 substrate: -3.1%; Eya2 phos inh: -3.2%; Six1-Eya2 inh: -73.0*; CtBP-E1A blk: -88.3*

Results for Cc1cccc2c1N(Cc1ccccc1OCCC(C)C)C(=O)C2=O ?
TrxR1 inh: 17.0%; TrxR1 substrate: 3.2%

What do the screens show for `Cc1ccc(CN(C)C(=O)c2ccc(S(=O)(=O)N(C)c3ccccc3)cc2)o1`?
TrxR1 inh: inconclusive; TrxR1 substrate: -3.1%[57.1 µM]; Eya2 phos inh: -25.7%; Six1-Eya2 inh: -3.1; CtBP-E1A blk: -8.3

Results for COc1ccc(C2c3c(n(C)c4ccccc34)C(=O)N2CC(=O)Nc2ccccc2F)cc1 (stereo not given) ?
TrxR1 inh: 8.1%; TrxR1 substrate: -0.6%

How did CN(C)c1ccc(N2C(=O)CC(Sc3ccccc3C(=O)O)C2=O)cc1 (stereo not given) do in these assays?
TrxR1 inh: 79.4µM*; TrxR1 substrate: -8.9%; Eya2 phos inh: 1.7%; Six1-Eya2 inh: 1.6; CtBP-E1A blk: 7.7

Screening data as filed in PubChem.
